# Active and inactive are the calls of the source.
# Tests used:
# [1] = tested on: PRMT1 (protein arginine N-methyltransferase 1); test: small molecules binding arginine methyltransferase PRMT1 – biochemical, small-molecule microarray, 635 nm fluorescence, primary screen (AID 1088); details: higher = more signal;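 note: binding of Prmt1 protein to compounds spotted on small-molecule microarray slides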
# [2] = growth effects on S. cerevisiae YJM789 – YJM789 clinical isolate, OD600, 24 h, basal, primary screen (AID 1089); details: higher = more signal, called active from +8 up or from −8 down;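 note: growth of clinical yeast isolate S. cerevisiae YJM 789 seeded 1000 cells per well; test concentration not given here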
# [3] = S. pombe growth modifiers, basal conditions – strain 972, OD600, 24 h, no modulator, primary screen (AID 1090);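 note: basal condition with compound alone and no growth modifier present; test concentration not given here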; details: S. pombe 972 growth, higher = more signal, called active from +8 up or from −8 down
# [4] = budding yeast growth modifiers under rapamycin – strain BY4716, OD600, 96 h, primary screen (AID 1091); note: test concentration not given here; details: S. cerevisiae BY4716 + rapamycin, higher = more signal, called active from +8 up or from −8 down
# [5] = molecular target: Torsin-1A-interacting protein 2 (Homo sapiens) (UniProt Q8NFQ8); test: small molecules binding lysate-expressed LULL1 – cell lysate, human LULL1 lysate, 635/667 nm fluorescence, primary screen (AID 1092); details: small-molecule microarray, hLULL1 lysate binding, 635 nm fluorescence; higher = more signal;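 note: probe is lysate of COS7 cells overexpressing human LULL1; score merges per-feature 667 nm fluorescence with signal-to-noise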
# Chain of Torsin-1A-interacting protein 2 (Homo sapiens) (Q8NFQ8 whole entry, looked up): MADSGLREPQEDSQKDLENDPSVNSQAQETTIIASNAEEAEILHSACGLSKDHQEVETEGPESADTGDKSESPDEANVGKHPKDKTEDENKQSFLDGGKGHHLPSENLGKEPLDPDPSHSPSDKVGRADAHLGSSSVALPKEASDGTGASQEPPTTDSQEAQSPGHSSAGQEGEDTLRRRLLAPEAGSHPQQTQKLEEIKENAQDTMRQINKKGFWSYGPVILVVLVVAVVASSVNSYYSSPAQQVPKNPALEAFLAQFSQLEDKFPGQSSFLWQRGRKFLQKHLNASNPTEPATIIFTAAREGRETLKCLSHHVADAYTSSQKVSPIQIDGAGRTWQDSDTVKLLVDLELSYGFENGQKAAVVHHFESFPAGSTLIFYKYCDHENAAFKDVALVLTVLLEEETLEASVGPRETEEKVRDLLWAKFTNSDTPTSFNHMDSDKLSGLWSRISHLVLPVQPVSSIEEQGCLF
# [6] = optical density change of DRC41 E. coli – strain DRC41, OD650, 24 h, E. coli filamentation project, primary screen (AID 1093);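 note: MC1000 strain lacking acrAB efflux and sulA so SOS filamentation is blocked; test concentration not given here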; details: E. coli DRC41 growth, higher = more signal, called active from +8 up or from −8 down
# [7] = probe aLefty2 binding to arrayed compounds – biochemical, biotinylated probe, 635/667 nm fluorescence, primary screen (AID 1094); details: small-molecule microarray, higher = more signal;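 note: score merges spot fluorescence near 667 nm with spot signal-to-noise ratio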
# [8] = tested on: Noggin (protein binding on small-molecule microarray); test: small molecules binding Noggin protein – biochemical, 635/667 nm fluorescence, primary screen (AID 1095); details: 635 nm fluorescence, higher = more signal;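 note: score merges 667 nm feature fluorescence with signal to noise over triplicate slides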
# [9] = molecular target: Neurogenic locus notch homolog protein 3 (Homo sapiens) (UniProt Q9UM47); test: small molecules binding NOTCH3 protein – biochemical, 635/667 nm fluorescence, primary screen (AID 1096); details: small-molecule microarray, 635 nm fluorescence, higher = more signal
# Chain of Neurogenic locus notch homolog protein 3 (Homo sapiens) (Q9UM47 whole entry, looked up): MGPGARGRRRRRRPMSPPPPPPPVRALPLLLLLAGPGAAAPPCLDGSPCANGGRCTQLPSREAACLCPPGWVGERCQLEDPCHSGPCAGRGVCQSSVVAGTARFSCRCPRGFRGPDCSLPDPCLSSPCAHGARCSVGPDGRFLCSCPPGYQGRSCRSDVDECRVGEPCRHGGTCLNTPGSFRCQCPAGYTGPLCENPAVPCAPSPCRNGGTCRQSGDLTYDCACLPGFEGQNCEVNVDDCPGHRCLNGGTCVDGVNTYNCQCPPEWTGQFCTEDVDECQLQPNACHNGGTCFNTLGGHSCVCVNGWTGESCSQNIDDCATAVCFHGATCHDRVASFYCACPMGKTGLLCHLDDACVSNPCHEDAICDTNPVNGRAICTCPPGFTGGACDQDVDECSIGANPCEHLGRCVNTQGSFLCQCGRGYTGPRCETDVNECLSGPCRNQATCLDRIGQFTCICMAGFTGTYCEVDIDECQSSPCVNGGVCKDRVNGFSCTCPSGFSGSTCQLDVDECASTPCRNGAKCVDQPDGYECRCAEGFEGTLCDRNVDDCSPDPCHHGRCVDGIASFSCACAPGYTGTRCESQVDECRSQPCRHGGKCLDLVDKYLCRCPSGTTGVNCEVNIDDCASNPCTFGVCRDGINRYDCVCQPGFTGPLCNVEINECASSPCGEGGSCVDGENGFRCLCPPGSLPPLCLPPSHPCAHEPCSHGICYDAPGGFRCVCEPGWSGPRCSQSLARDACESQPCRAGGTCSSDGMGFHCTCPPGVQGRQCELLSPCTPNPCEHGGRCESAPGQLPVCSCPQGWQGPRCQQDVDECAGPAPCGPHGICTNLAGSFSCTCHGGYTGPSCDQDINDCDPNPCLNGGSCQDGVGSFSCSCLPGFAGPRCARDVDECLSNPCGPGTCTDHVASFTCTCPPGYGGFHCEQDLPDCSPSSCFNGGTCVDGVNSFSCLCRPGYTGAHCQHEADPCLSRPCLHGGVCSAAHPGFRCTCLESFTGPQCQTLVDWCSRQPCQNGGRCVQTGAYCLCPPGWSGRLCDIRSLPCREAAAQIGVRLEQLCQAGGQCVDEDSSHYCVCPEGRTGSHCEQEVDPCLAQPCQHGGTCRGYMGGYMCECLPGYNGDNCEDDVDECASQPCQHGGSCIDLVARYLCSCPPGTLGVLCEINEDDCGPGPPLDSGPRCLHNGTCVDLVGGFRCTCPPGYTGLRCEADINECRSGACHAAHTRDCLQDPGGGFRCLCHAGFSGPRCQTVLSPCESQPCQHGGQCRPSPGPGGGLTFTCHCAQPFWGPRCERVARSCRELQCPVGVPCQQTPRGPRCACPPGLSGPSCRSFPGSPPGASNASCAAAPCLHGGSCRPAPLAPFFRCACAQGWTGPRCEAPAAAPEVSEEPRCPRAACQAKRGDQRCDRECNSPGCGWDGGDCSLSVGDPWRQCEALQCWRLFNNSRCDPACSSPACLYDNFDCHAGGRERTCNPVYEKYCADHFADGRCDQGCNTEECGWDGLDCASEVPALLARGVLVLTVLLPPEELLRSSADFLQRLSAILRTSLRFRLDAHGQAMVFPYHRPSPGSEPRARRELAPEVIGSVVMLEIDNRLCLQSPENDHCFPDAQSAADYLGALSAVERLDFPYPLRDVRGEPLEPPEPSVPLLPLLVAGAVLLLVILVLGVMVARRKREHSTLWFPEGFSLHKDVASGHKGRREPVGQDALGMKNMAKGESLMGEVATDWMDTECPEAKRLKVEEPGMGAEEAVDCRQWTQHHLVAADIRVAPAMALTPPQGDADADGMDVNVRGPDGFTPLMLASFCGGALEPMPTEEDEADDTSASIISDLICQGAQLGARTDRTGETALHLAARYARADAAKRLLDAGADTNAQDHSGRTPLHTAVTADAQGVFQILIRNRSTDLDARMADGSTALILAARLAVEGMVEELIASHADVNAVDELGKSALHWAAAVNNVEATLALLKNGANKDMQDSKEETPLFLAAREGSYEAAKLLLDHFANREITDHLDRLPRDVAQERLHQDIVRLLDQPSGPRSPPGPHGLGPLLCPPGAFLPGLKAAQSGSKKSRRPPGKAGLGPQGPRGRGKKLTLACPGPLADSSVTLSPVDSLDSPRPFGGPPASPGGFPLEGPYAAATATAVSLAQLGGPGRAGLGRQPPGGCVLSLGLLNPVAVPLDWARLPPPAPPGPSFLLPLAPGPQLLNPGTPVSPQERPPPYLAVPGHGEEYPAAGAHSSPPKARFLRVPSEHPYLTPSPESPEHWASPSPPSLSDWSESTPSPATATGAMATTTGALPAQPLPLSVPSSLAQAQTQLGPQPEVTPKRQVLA
# [10] = probe aEGFR binding to arrayed compounds – biochemical, biotinylated probe, 635/667 nm fluorescence, primary screen (AID 1097); details: small-molecule microarray, higher = more signal;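 note: probe is a biotinylated anti-EGFR antibody binding compounds printed on slides; score combines fluorescence near 667 nm and signal to noise of each spot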
SMILES,composite z-score [1],z-score [2],z-score [3],z-score [4],composite z-score [5],z-score [6],composite z-score [7],composite z-score [8],composite z-score [9],composite z-score [10]
O=C1NC(=O)C2C1C=CC(C(O)c1c(F)cccc1Cl)N2Nc1ccccn1 (stereo not given),0.409,0.107 (inactive),0.983 (inactive),0.0515 (inactive),-0.191,-0.764 (inactive),0.21,0.148,0.01,0.213
O=C(CS)NCCCCCCNC(=O)[C@H]1C[C@H]2C(=O)N[C@@H](Cc3ccccc3)C(=O)N2[C@H]1c1cccc(OCCO)c1,1.54,0.646 (inactive),0.311 (inactive),1.15 (inactive),2.81,-0.23 (inactive),0.118,1.6,1.02,0.14
CCN(CC)c1ccc(N2CC=CC34O[C@@H]5/C=C\CCC(C)OC(=O)C5[C@H]3C(=O)N(CCO)[C@@H]4C2=O)cc1 (stereo not given in full),1.2,-1.27 (inactive),-2.02 (inactive),-0.806 (inactive),3.17,0.565 (inactive),-0.134,-0.563,0.0541,-0.203
CCCC=C(CCC)[C@@H](NP(=O)(c1ccccc1)c1ccccc1)c1ccc(C(F)(F)F)cc1,0.804,-0.276 (inactive),0.423 (inactive),0.0291 (inactive),1.01,-0.159 (inactive),0.0593,-0.13,0.11,0.58
CN(C)CCCNC(=O)[C@@]1(c2ccc([N+](=O)[O-])cc2)CC(=O)N(CC23CC4CC(CC(C4)C2)C3)[C@@H]1c1ccc(CO)cc1,1.53,-22.2 (active),-20.2 (active),-4.03 (inactive),3.39,-0.279 (inactive),0.969,1.32,1.05,0.0529
CN1C(=O)C2C=CC(C(O)C3CCCCC3)N(N3CCCCC3)C2C1=O (stereo not given),1.56,0.823 (inactive),0.788 (inactive),0.884 (inactive),2.45,-0.593 (inactive),0.25,0.684,1.07,0.0939
NC(=O)NCC#Cc1ccc2c(c1)[C@]1(C(=O)N2)[C@H](C(=O)Nc2nc3ccccc3s2)[C@H]2C(=O)O[C@H](c3ccccc3)[C@H](c3ccccc3)N2[C@@H]1c1ccc(O)cc1,1.41,3.89 (inactive),3.26 (inactive),7.47 (inactive),-0.569,2.01 (inactive),0.14,0.614,1.05,-0.0701
COCCCNC(=O)[C@]1(Cc2ccccc2CN=[N+]=[N-])N=C(c2ccc(OCCCO)cc2)O[C@@H]1c1ccccc1,0.972,-0.212 (inactive),-0.0448 (inactive),30.9 (active),2.67,1.01 (inactive),-0.0819,0.348,0.599,0.0316
C=CCOC(=O)[C@H]1[C@@H]2C(=O)O[C@@H](c3ccccc3)[C@@H](c3ccccc3)N2[C@@H](c2ccc(OCCOC(=O)[C@H]3C[C@H]4C(=O)N[C@@H](Cc5ccccc5)C(=O)N4[C@H]3c3cccc(OCCO)c3)cc2)[C@]12C(=O)Nc1ccc(I)cc12,1.54,0.731 (inactive),1 (inactive),4 (inactive),2.36,-0.0451 (inactive),-0.185,1.91,1.09,-0.067
O=c1cccc(-c2ccc(C(F)(F)F)cc2)o1,-1.99,-2.99 (inactive),-8.39 (active),0.427 (inactive),-0.0985,-0.491 (inactive),-0.16,-0.161,-0.894,-0.22
O=C1c2ccccc2[C@](Cc2ccccc2I)(C(=O)NCc2ccccc2)[C@H](c2ccc(CO)cc2)N1C1CCCCC1,1.27,-0.0116 (inactive),-1.32 (inactive),-0.0677 (inactive),1.78,-0.403 (inactive),0.117,1.32,0.918,0.494
NCCCCCCNC(=O)[C@@H]1C[C@@H]2C(=O)N3CCC[C@H]3C(=O)N2[C@@H]1c1ccc(O)cc1,1.25,-0.723 (inactive),-1.22 (inactive),-0.476 (inactive),2.02,-1.03 (inactive),-0.0912,1.58,0.494,-0.0568
O=C1O[C@@H](c2ccccc2)[C@@H](c2ccccc2)N2[C@@H](c3ccc(O)cc3)[C@]3(C(=O)Nc4ccccc43)[C@@H](C(=O)Nc3nc4ccccc4s3)[C@H]12,1.51,0.813 (inactive),0.849 (inactive),1.4 (inactive),2.77,-0.0768 (inactive),-0.15,0.797,0.881,-0.132

# From PubChem BioAssay
